Source: PubChem BioAssay
IDE inh: human IDE inhibitors in live cells, primary screen, fluorescence polarization, HEK cells, FAbetaB substrate; 320,000 tested, 0.41% active; inhibition, % at 5.59 µM; FAbetaB cleavage; Insulin-degrading enzyme (Homo sapiens), P14735;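 active = percent inhibition above the average of all tested compounds plus 3 SD, set per screening campaign, cut at about 16% in these data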;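 note: IDE supplied by intact live HEK cells; FP after avidin binding of uncleaved biotin substrate so inhibition keeps polarization high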
IDE cell activ: human IDE activators in live cells, primary screen, fluorescence polarization, HEK cells, FAbeta-B substrate. FAbeta-B cleavage; 0% vehicle, 100% cell-free pure enzyme wells. activation, % at 5.96 µM. 340,000 tested, 0.073% active;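 active = activation above the mean of all tested compounds plus 3 SD, set per screening campaign, cut at about 17% in these data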
Exocytosis inh: LAMP-1 surface exposure blockers, TALL-104 cells – cell-based, flow cytometry, MLPCN library, primary screen; TALL-104 LAMP-1 surface exposure; cells stimulated with thapsigargin and PMA; inhibition, % at 10 µM; 360,000 tested, 0.66% active; AID 651702, 2012;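 active = inhibition above about 55%, limit read from the data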
SKKanGAS inh: S. pyogenes SKKanGAS growth inhibitors in kanamycin, primary screen, streptokinase expression inhibitor project, SKKanGAS strain, BacTiter-Glo luminescence. 6 h. inhibition, % at 7.5 µM. 300,000 tested, 1.3% active. AID 1662, 2009;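 active = mean replicate score, as percent of positive control median, at least 50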;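 note: strain carries kanamycin resistance gene driven by streptokinase promoter and grows in 40 µg/ml kanamycin; loss of luminescence reflects streptokinase promoter inhibition or plain growth inhibition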
PP1 counter: PP1-alpha phosphatase inhibitors, primary screen, counter-screen for PP5 inhibitor project, biochemical, fluorescence, OMFP substrate, single point | Serine/threonine-protein phosphatase PP1-alpha catalytic subunit (Homo sapiens), P62136 | purified PP1alpha | inhibition, % at 6.7 µM | 320,000 tested, 0.9% active | AID 2235, 2010;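 active = inhibition above the mean inhibition of all tested compounds plus 3 SD, computed separately for each screening campaign, cut at about 15% in these data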
Target sequence (P62136 whole entry, looked up): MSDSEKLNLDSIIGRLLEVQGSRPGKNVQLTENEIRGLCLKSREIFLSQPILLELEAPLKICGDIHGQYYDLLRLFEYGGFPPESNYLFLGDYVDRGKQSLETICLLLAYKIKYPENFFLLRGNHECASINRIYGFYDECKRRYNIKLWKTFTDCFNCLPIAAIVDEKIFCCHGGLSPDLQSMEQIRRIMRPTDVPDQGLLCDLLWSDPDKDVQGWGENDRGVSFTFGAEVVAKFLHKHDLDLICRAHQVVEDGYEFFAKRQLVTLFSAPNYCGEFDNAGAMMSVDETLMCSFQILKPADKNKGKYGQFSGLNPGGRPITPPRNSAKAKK
PP5 primary: PP5 phosphatase inhibitors, primary screen, biochemical, fluorescence; Serine/threonine-protein phosphatase 5 (Homo sapiens), P53041; inhibition, % at 6.7 µM; AID 1987, 2009; 320,000 tested, 0.18% active; purified PP5c, OMFP substrate fluorescence;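 active = inhibition above the campaign's mean inhibition across all tested compounds plus 3 SD, cut at about 9.5% in these data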
IDE inh confirm: human IDE inhibitors in live cells, confirmation, fluorescence polarization, HEK cells, FAbetaB substrate; shares compounds with IDE inh; inhibition, % at 5.59 µM; 1,200 tested, 51% active; FAbetaB cleavage;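 active = mean inhibition across triplicate wells above the cutoff set by the earlier primary insulin-degrading enzyme screen, cut at about 16% in these data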
HEK293 tox: cytotoxicity in HEK cells, cytotoxicity control for IDE inhibitor project, cell-based, luminescence | HEK293 cytotoxicity, ATP luminescence | 1,200 tested, 28% active | inhibition, % at 5.59 µM | AID 449730, 2010 | shares compounds with IDE inh; in the data active = inhibition above about 22%
FP fluor counter: fluorescent or optically active artefacts, dose response, artefact control for IDE inhibitor project, biochemical, fluorescence polarization. shares compounds with IDE inh. FP counterscreen for fluorescent artifacts, IDE probe project. IC50, µM. 30 tested, under 10 active. AID 588718, 2011; call rule not given here
Of the large screens only hits and unclear results are named; the others gave an inactive call (follow-up assays come after a bar, where shown). Most compounds without a hit are left out; they make up all but 2.8% or so of the library.

CCN(CC)c1ccc(/C=N/NC(=O)c2cccc(S(=O)(=O)N3CCOCC3)c2)c(O)c1	IDE inh 22 | IDE inh confirm 37 | HEK293 tox 85
Clc1ccc2c(c1)Nc1ccccc1CC2	none
Cc1cccc(C(=O)Nc2ccnc(-c3ccncc3)n2)c1	IDE inh 51.1 | IDE inh confirm 26.9 | HEK293 tox inactive
CCOc1cc(/C=C2\SC(=S)N(C(C(=O)O)c3ccccc3)C2=O)ccc1O (stereo not given)	IDE inh 68 | IDE inh confirm 140 | HEK293 tox inactive
CCOC(=O)c1c(N)sc(C(O)(C(F)(F)F)C(F)(F)F)c1-c1ccc(F)cc1	none
CC(C)=C(C#N)c1nc2ccccc2s1	IDE inh 37.7 | IDE inh confirm inactive | HEK293 tox inactive
Cc1cc(-c2nnc3n2N=C(c2ccc(F)cc2)CS3)n[nH]1	none
Cc1cccc(C)c1N1CCN(c2cc(Cl)nc(N)n2)CC1	IDE inh 17.5 | IDE inh confirm inactive | HEK293 tox inactive
CNC(=S)NCCc1cc2c(OC)ccc(OC)c2[nH]c1=O	none
Cc1ccc(C2=NN=C(NC(=O)CSc3nncn3C)SC2)cc1	IDE inh 23.7 | IDE inh confirm inactive | HEK293 tox inactive
Cc1sc(N2CCN(S(=O)(=O)c3ccc4c(c3)NC(=O)CO4)CC2)nc1-c1ccccc1	none
CC(C)(C)C(=O)OCc1nc(-c2ccc(F)cc2)cs1	none
CC1=CC(C)(C)Nc2ccc(OC(=O)CN3C(=O)c4ccccc4C3=O)cc21	IDE inh 19 | IDE inh confirm 41 | HEK293 tox 123
Clc1ccc(/C=C/c2ncc[nH]2)c(Cl)c1	IDE inh 18 | IDE inh confirm inactive | HEK293 tox inactive
CCOc1ccc2ccccc2c1C(=O)N[C@@H]1C(=O)N2[C@@H]1SC(C)(C)[C@@H]2C(=O)O	none
COc1ccc(N(CC(=O)NCCSc2ccccc2)S(=O)(=O)c2ccccc2)c(OC)c1	none (no result: SKKanGAS inh, PP1 counter, PP5 primary)
COc1ccc(C2C=C(Nc3ccccc3)C(=O)N2c2ccccc2)cc1OC (stereo not given)	IDE inh 17 | IDE inh confirm inactive | HEK293 tox 23
COc1cc2nc(/C=C/c3ccc(N(C)C)cc3)sc2cc1SC	IDE inh 70 (no result: SKKanGAS inh) | IDE inh confirm 51 | HEK293 tox inactive
COc1cc(/C=C(\C#N)C(=O)NCc2cccs2)ccc1O	IDE inh 34 | IDE inh confirm 45 | HEK293 tox inactive
C=CCOC(=O)C1=C(C)NC(=O)NC1/C=C/c1ccccc1OC (stereo not given)	IDE inh 20.8 | IDE inh confirm inactive | HEK293 tox inactive
CCN1CCN(c2cc(C)nc(-c3ccccc3O)n2)CC1	none
CCOc1ccccc1N(CC(=O)NCCSCc1ccco1)S(=O)(=O)c1ccccc1	none
COc1ccc(N2CCN(CCNC(=O)c3ccc4c(c3)[nH]c(=S)n3c5ccccc5nc43)CC2)cc1	none
Cc1ccc(C)c(N2C(=N)S/C(=C\c3ccc(-c4ccccc4C(=O)O)o3)C2=O)c1	IDE inh 32 | IDE inh confirm 17 | HEK293 tox inactive | FP fluor counter inactive
CC1(C)CC(=O)C2=C(C1)NC(SCC(=O)Nc1ccccc1)=C(C#N)C21CCCCC1	none
CC(=O)Nc1ccc(N2C(=O)c3cccc4c(O)ccc(c34)C2=O)cc1	IDE inh 95 | IDE inh confirm 26 | HEK293 tox inactive
O=C1/C(=C/c2cccc(O)c2)SC(=S)N1CC1CCCO1 (stereo not given)	none
c1ccc(C2=Nc3cccnc3C(c3ccccc3)=NN2)cc1	none
N#C/C(=C/c1ccc(O)c(O)c1)C(=O)NCc1ccc(Cl)cc1	IDE inh 24 | IDE inh confirm 33 | HEK293 tox inactive
O=c1c2ccccc2sn1-c1cc(S(=O)(=O)N2CCOCC2)ccc1N1CCOCC1	IDE inh 59, Exocytosis inh 59, SKKanGAS inh 76 | IDE inh confirm 59 | HEK293 tox inactive | FP fluor counter inactive
CCOc1cc(/C=C2/SC(=S)N(CC3CCCO3)C2=O)ccc1O (stereo not given)	IDE inh 35 | IDE inh confirm 123 | HEK293 tox 24
CCc1ccc(C2C(C#N)=C(N)SC(N)=C2C#N)cc1	none
O=C(c1ccccc1)c1ccc2ccccc2c1	none (no result: IDE inh, SKKanGAS inh, PP1 counter, PP5 primary)
CC(CN1CCC(O)CC1)c1ccccc1 (stereo not given)	none
CN(c1ccccc1)c1ccc(/C=C/[N+](=O)[O-])cc1	IDE inh 32 | IDE inh confirm 26 | HEK293 tox 117
CC1CCc2sc(NC(=O)C3CC(Cl)=CCC3C(=O)O)c(C#N)c2C1 (stereo not given)	none (no result: IDE cell activ)
CC(C)Oc1ccc(CC2CCC(=O)N(C)C2=O)cc1 (stereo not given)	none
CCc1c(C#N)c(SCc2c(C)noc2C)nc2c1C(=O)CC(C)(C)C2	IDE inh 17.8 | IDE inh confirm inactive | HEK293 tox 32.4
CCOc1ccc(/C=N/NC(=O)c2nnn(-c3nonc3N)c2-c2ccc(OCC)cc2)cc1	IDE inh 22 | IDE inh confirm inactive | HEK293 tox inactive
O=C(O)C(c1ccccc1)N1C(=O)/C(=C\c2ccc(O)c(O)c2)SC1=S (stereo not given)	IDE inh 67 | IDE inh confirm 84 | HEK293 tox inactive
COc1ccc(C(=O)CN2C(=O)NC3(CCCCCC3)C2=O)cc1	none
COc1ccc(NC(=O)CS(=O)CC(=O)Nc2cccnc2)cc1 (stereo not given)	none
